The source of these data is PubChem BioAssay (NCATS).

Test [1] is described as follows: qHTS of pediatric cancer cell lines to identify multiple opportunities for drug repurposing: Primary screen for RD cells (AID 1347104). Also: nearly all actives have a fitted effect of over 55% in size. Also: potency is read from the fitted curve at half-maximal effect.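 As to activity change, negative = cytotoxic: plate controls were DMSO for no effect and bortezomib for full effect.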 The essentials:
(§1)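 Cells plated at 500-1,000/well in growth medium, compounds added after 5 h. MIPE tested at 11 points (from 0.78 nM), NPC at 8 points (from 0.59 nM). CellTiter-Glo luminescence after 48 h; concentration-response curves from primary screen.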
In general terms: In qHTS, concentration-response curves come from the screen itself.

A short description of test [2]: qHTS of pediatric cancer cell lines to identify multiple opportunities for drug repurposing: Primary screen for control Hh wild type fibroblast cells (AID 1347106).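 Also: series mostly up to about 46 µM; % is scaled to controls: 0 for no effect and ±100 for the full control effect; a drop in luminescence marks cytotoxicity and a rise apparent proliferation; nearly all actives have a fitted effect of over 55% in size.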 An outline of the steps: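 Viability after 48 h compound treatment at 37C, 500-1,000 cells/well, read as ATP luminescence with CellTiter-Glo. Primary screens used 11-point (MIPE, 0.78 nM-46 µM) or 8-point (NPC, 0.59 nM-46 µM) final concentrations; follow-up screens used 11-point dilutions.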

A short description of test [3]: qHTS of pediatric cancer cell lines to identify multiple opportunities for drug repurposing: Primary screen for Rh30 cells (AID 1347107). Also: series mostly up to about 46 µM; % is scaled to controls: 0 for no effect and ±100 for the full control effect; nearly all actives have a fitted effect of over 75% in size. An outline of the steps: (§2)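 Cells (500-1,000/well) rested 5 h, then received compounds for 48 h; metabolically active cells were measured by CellTiter-Glo luminescence. Final concentrations spanned up to 46 µM (MIPE, 11-point) or 0.59 nM-46 µM (NPC, 8-point) in primary screens, 11-point in follow-ups.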

Test [4] can be described thus: qHTS of pediatric cancer cell lines to identify multiple opportunities for drug repurposing: Primary screen for Rh41 cells (AID 1347108).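 Also: series mostly up to about 46 µM; luminescence drop marks cytotoxic hits; nearly all actives have a fitted effect of over 70% in size.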 An outline of the steps:
as §1

The nature of test [5]: qHTS of pediatric cancer cell lines to identify multiple opportunities for drug repurposing: Confirmatory screen for A673 cells (AID 1347110).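 Also: potency is read from the fitted curve at half-maximal effect; cells exposed to compound for 48 h before the viability read; nearly all actives have a fitted effect of over 65% in size.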 The essentials:
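Cells plated at 500-1,000/well were treated five hours later with multi-point dilutions up to 46 µM final. After two days, CellTiter-Glo was added and luminescence read.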

The nature of test [6]: qHTS of pediatric cancer cell lines to identify multiple opportunities for drug repurposing: Confirmatory screen for LAN-5 cells (AID 1347113). Also: % is scaled to controls: 0 for no effect and ±100 for the full control effect; nearly all actives have a fitted effect of over 65% in size. An outline of the steps:
as §2

A short description of test [7]: qHTS of pediatric cancer cell lines to identify multiple opportunities for drug repurposing: Confirmatory screen for TC32 cells (AID 1347118).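 Also: potency is read from the fitted curve at half-maximal effect; cells exposed to compound for 48 h before the read; nearly all actives have a fitted effect of over 65% in size.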 The essentials: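 Luminescent ATP read-out (CellTiter-Glo) of metabolically active TC32 cells after 48 h exposure. Concentration-response curves came from 11-point (MIPE, 0.78 nM–46 µM) or 8-point (NPC, 0.59 nM–46 µM) primary titrations; follow-up used 11 points.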

A short description of test [8]: qHTS of pediatric cancer cell lines to identify multiple opportunities for drug repurposing: Confirmatory screen for MG 63 (6-TG R) cells (AID 1347119).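 Also: plate controls were DMSO neutral control for no effect and bortezomib for full effect; nearly all actives have a fitted effect of over 55% in size.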 The essentials:
as §2

The nature of test [9]: qHTS of pediatric cancer cell lines to identify multiple opportunities for drug repurposing: Confirmatory screen for control Hh wild type fibroblast cells (AID 1347121).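 Also: plate controls were DMSO for no effect and bortezomib for full effect; nearly all actives have a fitted effect of over 70% in size.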 An outline of the steps:
as §2

A short description of test [10]: qHTS of pediatric cancer cell lines to identify multiple opportunities for drug repurposing: Confirmatory screen for Rh41 cells (AID 1347123).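 Also: 48 h compound exposure; plate controls were DMSO for no effect and bortezomib for full effect; nearly all actives have a fitted effect of over 60% in size.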 The essentials: as §2
A short description of test [11]: qHTS of pediatric cancer cell lines to identify multiple opportunities for drug repurposing: Confirmatory screen for RD cells (AID 1347124).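 Also: potency is read from the fitted curve at half-maximal effect; cells exposed to compound for 48 h before viability readout; nearly all actives have a fitted effect of over 65% in size.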 The essentials: as §2
Test [12] can be described thus: qHTS of pediatric cancer cell lines to identify multiple opportunities for drug repurposing: Confirmatory screen for OHS-50 cells (AID 1347128).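 Also: potency is read from the fitted curve at half-maximal effect; compound exposure lasted 48 h at 37 degrees C; nearly all actives have a fitted effect of over 55% in size.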 The essentials:
as §2

Inconclusive results are not listed. Unmarked numbers belong to inactive results. Activity calls are given as the source filed them. Calls follow the shape of the dose curve; as a rule, active = well fitted curve in the direction sought with a large enough effect; inconclusive = small, poorly fitted or top-dose-only effect, or another doubt; inactive = no such curve, though single readings can be large; an effect the other way counts as inactive or inconclusive. *1 amine or outer side, *2 acyl side, *3 side chain or, on linkers, in order; H or OH if unused. Where a SMILES comes first, the peptide text is derived from it. Bridges are numbered along the chain shown (N, C = ends). [ ]: non-standard residue; d: D form. The star is where a group is joined. ξ: configuration not given here. X10 = NC1=NCCC(C(N[*:1])C(=O)[*:2])N1; ΔAla(3-NHCONH2) = NC(=O)NC=C(N)C(=O)O; ξβ3hOrn = NCCCC(N)CC(=O)*; Dap = NC[CH](N)C(=O)O

Turning to `Fc1ccc(C(c2ccc(F)cc2)N2CCNCC2)cc1`, the Potency result in test [1], in test [2], in test [3] and in test [4] was “inactive” in each case.
As to `Cc1[nH]cnc1-c1ccc(Cl)cc1`, the Potency entry in [1], in [2], in test [3] and in [4] was “inactive” throughout.
As to `CCCCCC1Nc2cc(C(F)(F)F)c(S(N)(=O)=O)cc2S(=O)(=O)N1` (stereo not drawn), the Potency entry in test [1], in test [2], in test [3] and in test [4] was “inactive” in each case.
On to `CC(=O)Nc1c(I)c(NC(C)=O)c(I)c(C(=O)O)c1I`, for which the Potency result in [1], in test [3] and in [4] was “inactive” in each case.
As for `O=C1Cc2cc(Cl)ccc2N1`, the Potency result in test [1], in test [2] and in test [4] was “inactive” each time.
With `CNC(=O)c1c(I)c(NC(C)=O)c(I)c(C(=O)O)c1I`, the Potency result in [1], in test [2], in test [3] and in test [4] was “inactive” throughout.
On to `Cc1ncc([N+](=O)[O-])n1C`, for which the Potency result in test [1], in [2], in test [3] and in test [4] was “inactive” each time.
Take `O=C1NCCN1CCN1CCC(c2cn(-c3ccc(F)cc3)c3ccc(Cl)cc23)CC1`: the Potency in test [1] is 26.6 µM (active). Further, in [3], the Potency entry is “inactive”.
`C[C@@H](O[C@H]1OCCN(Cc2n[nH]c(=O)[nH]2)[C@H]1c1ccc(F)cc1)c1cc(C(F)(F)F)cc(C(F)(F)F)c1`: in test [1], the Potency was 26.6 µM (active). Further, in test [3], the Potency result was “inactive”.
On to `Cc1nc(N)nc(N)c1-c1ccc(Cl)c(Cl)c1`, for which the Potency was 1.33 µM (active) in [1]; 1.65 µM (active) in test [5]; 0.147 µM (active) in test [7]; 2.61 µM (active) in test [11]; 1.31 µM (active) in test [12]. In addition, the Potency entry in [2], in test [3], in test [4], in test [6], in test [8] and in test [9] was “inactive” throughout. The Potency result in [10] was “inactive”.
Turning to `NCCCC(N)CC(=O)NCC1NC(=O)C(CO)NC(=O)C(N)CNC(=O)C(C2CCN=C(N)N2)NC(=O)C(=CNC(N)=O)NC1=O` (stereo not drawn) (H-[Dap]S[Dap](ξβ3hOrn)[ΔAla(3-NHCONH2)][X10]; lactam 1-C; configuration not given here), the activity change, negative = cytotoxic is 2.79% [at 0.597 µM] in test [1], 5.88% [at 0.597 µM] in test [2], 22.4% [at 0.597 µM] in [3] and 17.6% [at 0.597 µM] in test [4].
For the molecule `CCCC(CCC)(C(=O)OCC)C(=O)OCC`, the Potency result in test [1], in test [2], in test [3] and in test [4] was “inactive” throughout.
As to `COC(=O)/C=C(/C)N`, the Potency result in test [1], in test [2], in [3] and in [4] was “inactive” each time.
In the case of `Oc1ccccc1`, the Potency result in [1], in test [2], in test [3] and in [4] was “inactive” each time.
